Test results from the supplement of paper PMC6089552.
Out of some 3,200 compounds screened, about 300 (9.4%) showed activity. For the sample, actives were picked, then their nearest neighbours and some compounds at random.

Tested on: A673/TR/shEF
Test: cell viability (LOESS-normalised, relative to median of negative controls) (log2 ratio); higher = more viable cells (less compound effect), active = hit call of the paper (over 3 MAD below the median)
Conditions: treatment time: 72 h
Method in brief: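 Doxycycline, present or absent from 24 h before compounds, was used to induce EWS-FLI1 shRNA knockdown in A673/TR/shEF Ewing sarcoma cells at 1,500 per well in 384-well plates. Cells then received library compounds at two or more concentrations, or DMSO controls, for three days. Viability was measured by CellTiter-Glo luminescence on an Envision reader, and per-plate LOESS correction, division by the negative-control median and log2 transformation followed.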

[1] = 0.025 µM, library screen: screen1, EWS-FLI1 expression: high (no doxycycline)
[2] = 0.025 µM, library screen: screen1, EWS-FLI1 expression: low (doxycycline-induced shRNA knockdown)
[3] = 0.25 µM, library screen: screen1, EWS-FLI1 expression: high (no doxycycline)
[4] = 0.25 µM, library screen: screen1, EWS-FLI1 expression: low (doxycycline-induced shRNA knockdown)
[5] = 2.5 µM, library screen: screen1, EWS-FLI1 expression: high (no doxycycline)
[6] = 2.5 µM, library screen: screen1, EWS-FLI1 expression: low (doxycycline-induced shRNA knockdown)
[7] = 25 µM, library screen: screen1, EWS-FLI1 expression: high (no doxycycline)
[8] = 25 µM, library screen: screen1, EWS-FLI1 expression: low (doxycycline-induced shRNA knockdown)
[9] = 0.25 µM, library screen: screen2, EWS-FLI1 expression: high (no doxycycline)
[10] = 0.25 µM, library screen: screen2, EWS-FLI1 expression: low (doxycycline-induced shRNA knockdown)
[11] = 2.5 µM, library screen: screen2, EWS-FLI1 expression: high (no doxycycline)
[12] = 2.5 µM, library screen: screen2, EWS-FLI1 expression: low (doxycycline-induced shRNA knockdown)

Measured: cell viability (log2)

N#CC(C#N)=Cc1ccc(O)cc1
inactive: [1] 0.0481 | [2] 0.0237 | [3] 0.0596 | [4] 0.0262 | [5] 0.0426 | [6] 0.0755 | [7] 0.0734 | [8] 0.0191

N#CC(C#N)=Cc1ccc([N+](=O)[O-])c(O)c1
0.311: [3]
active: [5] -0.131 | [6] -0.169 | [11] -0.559 | [12] -0.298 | [7] -0.408 | [8] -0.158
0.298: [1]
inactive: [2] 0.0132 | [4] -0.0619 | [9] 0.0683 | [10] 0.016

N#CC(C#N)=Cc1cc(O)c(O)c([N+](=O)[O-])c1
inactive: [1] 0.235 | [2] -0.0184 | [4] 0.00958 | [6] -0.0107 | [8] 0.176
0.283: [3]
active: [5] -0.167 | [7] -0.153

COc1cc(C=C(C#N)C#N)cc(O)c1O
inactive: [9] 0.15 | [10] 0.104 | [11] 0.12 | [12] 0.124

N#CC(C#N)=Cc1cc(O)c(O)c(O)c1
inactive: [1] -0.0494 | [2] 0.0428 | [3] 0.0608 | [4] -0.0659 | [9] 0.269 | [10] 0.131 | [5] -0.0151 | [6] 0.0163 | [11] 0.19 | [12] 0.0774 | [7] 0.0348 | [8] 0.1

N#CC(C#N)=Cc1ccc(O)c(O)c1
inactive: [1] 0.0488 | [2] -0.0484 | [3] 0.042 | [4] -0.0954 | [9] 0.172 | [10] 0.124 | [5] 0.0531 | [6] -0.000697 | [11] 0.143 | [12] 0.061 | [7] -0.0656 | [8] 0.016

C[N+](C)(C)CCOC(=O)CBr
inactive: [9] 0.173 | [10] 0.097 | [11] 0.0892 | [12] 0.139

COc1ccc2c(c[n+](C)c3c4cc5c(cc4ccc23)OCO5)c1OC
inactive: [9] 0.273 | [10] 0.121 | [11] 0.106 | [12] 0.0124

CN1CC[C@@]23CCCC[C@@H]2[C@@H]1Cc1ccc(O)cc13
inactive: [9] 0.228 | [10] 0.105 | [11] 0.167 | [12] 0.081

C[C@]12CCC(=O)C=C1CCc1ccc(O)cc12
inactive: [3] 0.081 | [4] -0.029 | [5] 0.111 | [6] 0.113

CC(C)c1cc2c(c(O)c1O)[C@@]1(C(=O)O)CCCC(C)(C)[C@@H]1CC2
inactive: [3] 0.0242 | [4] 0.0347 | [5] 0.115 | [6] 0.191

CCC(C)C(=O)OC1CC2(C)C(c3ccoc3)OC(=O)CC23OC2(C)OC34C(OC(=O)C(C)C)C3(O)C(OC(=O)C5(C)OC5C)C5(C)CC3(O)C(C)(C5CC(=O)OC)C14O2 (stereo unspecified)
inactive: [3] 0.108 | [4] -0.0058 | [5] 0.0939 | [6] 0.12

CO[C@H]1C[C@H](O[C@H]2CC[C@@]3(C)[C@H](CC[C@@H]4[C@@H]3CC[C@]3(C)[C@@H](C5=CC(=O)OC5)[C@@H](OC(C)=O)C[C@]43O)C2)O[C@@H](C)[C@@H]1O
active: [3] -0.578 | [4] -1.73 | [5] -3.54 | [6] -4.25

CC(=O)O[C@H]1C[C@@H]2CC[C@@H]3[C@H](CC[C@@]4(C)[C@H]3C[C@H]([N+]3(C)CCCCC3)[C@@H]4OC(C)=O)[C@@]2(C)C[C@@H]1[N+]1(C)CCCCC1
inactive: 0.103 µM, library screen: screen3, EWS-FLI1 expression: high (no doxycycline) 0.0285 | 0.103 µM, library screen: screen3, EWS-FLI1 expression: low (doxycycline-induced shRNA knockdown) 0.0357 | [9] 0.133 | [10] 0.105 | 0.308 µM, library screen: screen3, EWS-FLI1 expression: high (no doxycycline) 0.115 | 0.308 µM, library screen: screen3, EWS-FLI1 expression: low (doxycycline-induced shRNA knockdown) 0.051 | 0.926 µM, library screen: screen3, EWS-FLI1 expression: high (no doxycycline) 0.183 | 0.926 µM, library screen: screen3, EWS-FLI1 expression: low (doxycycline-induced shRNA knockdown) 0.0779 | [11] 0.145 | [12] 0.0752 | 2.8 µM, library screen: screen3, EWS-FLI1 expression: high (no doxycycline) 0.112 | 2.8 µM, library screen: screen3, EWS-FLI1 expression: low (doxycycline-induced shRNA knockdown) 0.0286 | 8.3 µM, library screen: screen3, EWS-FLI1 expression: high (no doxycycline) 0.106 | 8.3 µM, library screen: screen3, EWS-FLI1 expression: low (doxycycline-induced shRNA knockdown) 0.0203 | 25 µM, library screen: screen3, EWS-FLI1 expression: high (no doxycycline) 0.16 | 25 µM, library screen: screen3, EWS-FLI1 expression: low (doxycycline-induced shRNA knockdown) 0.0865

C[C@H]1O[C@@H](O[C@H]2[C@@H](O)C[C@H](O[C@H]3[C@@H](O)C[C@H](O[C@H]4CC[C@@]5(C)[C@H](CC[C@@H]6[C@@H]5CC[C@]5(C)[C@@H](C7=CC(=O)OC7)[C@@H](O)C[C@]65O)C4)O[C@@H]3C)O[C@@H]2C)C[C@H](O)[C@@H]1O
active: [3] -0.13 | [4] -0.332 | [5] -1.73 | [6] -1.76

C[C@]12CC[C@H](O)C[C@H]1CC[C@@H]1[C@@H]2CC[C@]2(C)[C@@H](C3=CC(=O)OC3)[C@@H](O)C[C@]12O
inactive: [3] 0.0825 | [4] 0.115 | [5] 0.137 | [6] 0.0999

CC(=O)O[C@@H]1CC[C@@]2(C)[C@@H](CC[C@@H]3[C@@H]2CC[C@]2(C)C(=O)CC[C@@H]32)C1
inactive: [3] 0.0923 | [4] 0.0254 | [5] 0.0362 | [6] 0.0893

CC(=O)OC1CC(OC2C(O)CC(OC3C(O)CC(OC4CCC5(C)C(CCC6C5CC(O)C5(C)C(C7=CC(=O)OC7)CCC65O)C4)OC3C)OC2C)OC(C)C1OC1OC(CO)C(O)C(O)C1O (stereo unspecified)
active: [5] -2.91 | [6] -3.01
inactive: [3] 0.0557 | [4] -0.286

CC(=O)OC1CCC2(C)C(CCC3C2CCC2(C)C(C4=CC(=O)OC4)C(OC(C)=O)CC32O)C1 (stereo unspecified)
inactive: [3] -0.0585 | [4] -0.416
active: [5] -2.02 | [6] -2.26

NS(=O)(=O)c1ccc2c(c1)CNCC2
inactive: [9] 0.162 | [10] 0.085 | [11] 0.143 | [12] 0.0805

CC[S+]([O-])CCSP(=O)(OC)OC (stereo unspecified)
inactive: [3] 0.119 | [4] 0.0126 | [5] 0.119 | [6] 0.0247

NC(=O)c1cc([N+](=O)[O-])cc([N+](=O)[O-])c1
inactive: 0.025 µM, library screen: screen2, EWS-FLI1 expression: high (no doxycycline) 0.148 | 0.025 µM, library screen: screen2, EWS-FLI1 expression: low (doxycycline-induced shRNA knockdown) 0.069 | [3] 0.071 | [4] 0.00829 | [9] 0.134 | [10] 0.0542 | [5] 0.16 | [6] 0.158 | [11] 0.195 | [12] 0.121 | 25 µM, library screen: screen2, EWS-FLI1 expression: high (no doxycycline) 0.244 | 25 µM, library screen: screen2, EWS-FLI1 expression: low (doxycycline-induced shRNA knockdown) 0.114

C=C[C@H]1CN2CC[C@H]1C[C@@H]2[C@@H](OC(=O)OCC)c1ccnc2ccc(OC)cc12
inactive: [3] 0.12 | [4] 0.082 | [5] 0.173 | [6] 0.169

Brc1ccc(CN2CCNCC2)cc1
inactive: [3] 0.0414 | [4] 0.121 | [5] 0.0626 | [6] 0.0805

C[C@@H](N)[C@@H](O)c1ccccc1
inactive: [3] 0.199 | [4] 0.05 | [5] 0.0838 | [6] 0.0342

O=C(O)COc1ccc(Cl)cc1Cl
inactive: [3] 0.0733 | [4] 0.0542 | [5] 0.0257 | [6] 0.121

Oc1ccc2c3c1O[C@H]1c4oc5ccccc5c4C[C@@]4(O)C(C2)N(CC2CC2)CCC314 (stereo partly specified)
inactive: [9] 0.123 | [10] 0.122 | [11] 0.0412 | [12] 0.065

CC(C)(C)c1o[nH]c(=O)c1CC(N)C(=O)O (stereo unspecified)
inactive: [9] 0.0947 | [10] 0.0371 | [11] 0.104 | [12] 0.0294

CC[C@@H](C)C(=O)O[C@H]1[C@H](O)[C@H]2[C@@H](CN3C[C@@H](C)CC[C@H]3[C@@]2(C)O)[C@@H]2C[C@]34O[C@]5(O)[C@@H](OC(=O)[C@@](C)(O)[C@@H](C)O)CC[C@@]3(C)[C@@H]5[C@@H](OC(C)=O)[C@@H](OC(C)=O)[C@H]4[C@@]21O
inactive: [3] 0.0432 | [4] 0.0125 | [5] 0.068 | [6] 0.0811

CN1C2CC3CC1[C@H](O)C2O3 (stereo partly specified)
inactive: [3] 0.0139 | [4] -0.0209 | [5] 0.0278 | [6] 0.0758

NC(CF)(Cc1cnc[nH]1)C(=O)O (stereo unspecified)
inactive: [9] 0.186 | [10] 0.069 | [11] 0.162 | [12] 0.1

CC(=O)O[C@@H]1C[C@H]2C(C)(C)C(=O)C=C[C@]2(C)[C@H]2CC[C@]3(C)C(=CC(=O)O[C@H]3c3ccoc3)[C@@]21C
inactive: [3] 0.03 | [4] 0.143 | [5] 0.0618 | [6] 0.0922

C=C(C)C(=O)/C(=C\C(=O)O)OC
inactive: [3] 0.0761 | [4] 0.0593 | [5] 0.138 | [6] 0.0173

COP(=O)(OC)OC(Br)C(Cl)(Cl)Br (stereo unspecified)
inactive: [3] 0.05 | [4] -0.000859 | [5] 0.0787 | [6] 0.115

COc1cc(OC)c(OC)cc1C=O
inactive: [3] 0.0675 | [4] 0.0986 | [5] 0.037 | [6] 0.0609

CN[C@@H](C)[C@H](O)c1ccccc1
inactive: [3] 0.0728 | [4] 0.0797 | [9] 0.178 | [10] 0.073 | [5] 0.233 | [6] 0.0725 | [11] 0.0371 | [12] 0.00703

O=C(O)c1cc[c]([Hg][Cl])cc1
active: [11] -0.0791
inactive: [9] 0.203 | [10] 0.0774 | [12] 0.0559

COc1ccc(C(=O)O)cc1OC
inactive: [3] 0.0171 | [4] 0.0588 | [5] 0.137 | [6] -0.0498

NNCc1cccc(O)c1
inactive: [3] 0.103 | [4] 0.0544 | [9] 0.129 | [10] 0.00623 | [5] 0.142 | [6] 0.142 | [11] 0.151 | [12] 0.0221
